Consider 69 compounds from PubChem BioAssay AID493033 (ICCB-Longwood Screening Facility, Harvard Medical School, 2011).

Where “and” joins values, the source holds several entries; their conditions need not be identical. Equal values may be shown once. Out of some 100,000 compounds screened, about 930 (0.93%) were called active. No stated cut-off is given here; in the data, active means inhibition mostly above about 56% (no sharp cut-off); inactive means mostly below about 77%. The full list was thinned out, with actives kept by preference. Some structures have more than one record in an assay (separate samples or runs), and their calls can disagree.

Sequence of Salicylate synthase (Mycobacterium tuberculosis (strain CDC 1551 / Oshkosh)) (P9WFX0 whole entry, looked up): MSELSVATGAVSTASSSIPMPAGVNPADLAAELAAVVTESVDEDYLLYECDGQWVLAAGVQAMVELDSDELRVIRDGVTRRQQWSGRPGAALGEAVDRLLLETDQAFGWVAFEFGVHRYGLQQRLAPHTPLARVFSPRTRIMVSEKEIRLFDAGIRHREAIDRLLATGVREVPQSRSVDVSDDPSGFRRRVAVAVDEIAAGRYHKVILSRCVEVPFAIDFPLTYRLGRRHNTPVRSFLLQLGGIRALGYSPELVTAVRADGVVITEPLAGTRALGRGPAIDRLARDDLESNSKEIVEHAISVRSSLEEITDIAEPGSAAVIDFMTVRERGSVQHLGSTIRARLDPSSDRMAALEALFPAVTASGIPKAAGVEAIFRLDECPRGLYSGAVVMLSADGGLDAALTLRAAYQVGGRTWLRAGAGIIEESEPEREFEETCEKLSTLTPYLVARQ

This test has as its target Salicylate synthase (Mycobacterium tuberculosis (strain CDC 1551 / Oshkosh)) (UniProt P9WFX0). Briefly: MbtI salicylate synthase inhibitors, primary screen, biochemical, fluorescence intensity (AID 493033). The note with it: purified MbtI enzyme, fluorescence intensity read-out, stronger effect = higher value, concentration not given here.
As a reminder, the inhibition is the relative decrease from the control value, in per cent. On to `COc1ccc(-c2nc3sc(-c4ccc(OC)cc4)nc3s2)cc1`, for which the inhibition is 84.3% (active). As to `Cc1onc(-c2ccccc2)c1C(=O)Sc1ccc(C(F)(F)F)cn1`, the inhibition is 94.8% (active). In the case of `S=c1[nH]nc(-c2ccncc2)n1/N=C/c1cccnc1`, the inhibition is -6.8% (inactive) and -8.55% (inactive). As to `CCOc1cccc2sc(NC(C)=O)nc12`, the inhibition was 17.4% (inactive).

As to `CC1=NOC(=O)C1C(c1cccc(Br)c1)c1c(C)[nH]n(-c2ccccc2)c1=O` (centres undefined), the inhibition was 98.3% (active).

For `N=C1N=C(N)C(Cc2ccccc2)S1` (centres undefined), the inhibition is 84.2% (active).

As for `O=C(CSc1ccc(Cl)cc1)N1CCc2ccccc21`, the inhibition was -9.4% (inactive).

As to `CCCn1c(SC(C(=O)NC(=O)NC)c2ccccc2)n[nH]c1=O` (centres undefined), the inhibition was -3.85% (inactive). Consider `CCOc1cc2c(cc1OCC)C(CC(=O)O)N(C(=O)Nc1ccc(OC)cc1)CC2` (centres undefined), for which the inhibition is 26.9% (inactive).

As for `O=C(CNCCCN1CCOCC1)Nc1cccc(C(F)(F)F)c1`, the inhibition was 14.8% (inactive). As to `CCS(=O)(=O)Nc1ccc(Cl)cn1`, the inhibition was 89.8% (inactive). As for `COc1ccc(-n2c(SCC(=O)c3ccc4c(c3)NC(=O)CO4)nc3ccccc3c2=O)cc1OC`, the inhibition was -1.55% (inactive).

For `O=C(COC(=O)/C=C/c1cccs1)Nc1ncc(Br)s1`, the inhibition is 0.8% (inactive).

With `S=C(c1ccc(-c2ccccc2)o1)N1CCCCC1`, the inhibition is 102% (active). For `Cc1ccccc1NC(=O)COC(=O)c1ccccc1`, the inhibition is 16.1% (inactive).

`O=c1cc(-c2ccccc2)sc2ccc(Cl)cc12`: the inhibition is -0.1% (inactive). Regarding `O=C(CCCn1c(=O)oc2ccccc21)Nc1cccnc1`, the inhibition was -8.05% (inactive). For `O=C(O)CCCN1C(=O)/C(=C2\SC(=S)N(CCCC(=O)O)C2=O)SC1=S`, the inhibition was 88.5% (active).

On to `C/C(=N/NC(=O)CCc1ccccc1)C1CC1`, for which the inhibition was -4.85% (inactive). Then `O=C1C=CC(=O)N1Cc1ccc(Cl)cc1`, with 71.7% (active); and `CNC(=O)O/N=C/c1nn(C(C)=O)cc1Br`, with 2.45% (inactive).

Regarding `CC(C)Cn1c(SCc2nnc(-c3ccccc3)o2)nnc1-c1ccccc1F`, the inhibition was -1.55% (inactive).

With `COc1ccc(NC(=S)N2CCCCC2)cc1`, the inhibition was -6.7% (inactive). In the case of `Cc1ccc(Sc2c(C)[nH]n(-c3ccccc3)c2=O)cc1` it was -4.4% (inactive).

In the case of `Oc1cc2c(cc1O)CN(C(=S)NCCc1ccc(Cl)cc1)CCC2`, the inhibition is 100% (active). With `CCN(CC)c1ccc2oc(=O)c(C)nc2c1`, the inhibition was 94.8% (active). Then `COc1ccc(Cc2nnc(SCC(=O)Nc3ccc(S(=O)(=O)N4CCCCCC4)cc3)o2)cc1`, with -15.5% (inactive).

In the case of `S=c1[nH]nc(COc2ccccc2)o1`, the inhibition was 64% (active) and 19.4% (inactive). As to `Cc1nc(Cc2nnc(SC/C(O)=C(\C#N)c3nc4ccccc4[nH]3)o2)cs1`, the inhibition was 25.6% (inactive). Then `Cc1ccc2[nH]c3c(c2c1)CCCC3O` (centres undefined), with 53.3% (inactive). In the case of `CCN(CC)c1ccc(C=C(C#N)C#N)c(OC(C)=O)c1` it was -99.2% (inactive). For the compound `CCOC(=O)c1c(N)sc2c1CCCS2`, the inhibition was 70.4% (active). As to `CCOC(=O)N1CCN(C(=O)COC(=O)c2cccc(S(C)(=O)=O)c2)CC1`, the inhibition is -7.25% (inactive). With `CSc1cc(-c2ccc(F)cc2)nn1S(=O)(=O)c1cccc(C(F)(F)F)c1`, the inhibition is -4.6% (inactive). On to `S=C(NCCc1ccc(Cl)cc1)Nc1ccccc1`, for which the inhibition was -14.1% (inactive).

In the case of `O=C(CS(=O)(=O)c1ccccc1)Nc1ccccc1O`, the inhibition was -1.55% (inactive). On to `COc1ccc(-c2nn(-c3ccccc3)cc2/C=C\C(=O)N(C)C)cc1`, for which the inhibition was -4.25% (inactive). Consider `Cc1onc(-c2ccccc2)c1C(=O)NNc1ccc(C(C)(C)C)cc1`, for which the inhibition is 3.55% (inactive). On to `COc1ccccc1-c1nnc(Cc2ccc(F)cc2Cl)o1`, for which the inhibition is -4.2% (inactive). Take `Cc1ccccc1NC(=O)NC(=O)CC#N`: the inhibition was -2.55% (inactive). With `CCOC(=O)c1c(-n2cnnn2)sc(C)c1C`, the inhibition is 589% [above what the read-out allows, likely interference] (inactive). Take `CCCCNC(=O)c1cccc(OC)c1`: the inhibition was -2.5% (inactive). Regarding `O=C(CNCc1ccc2c(c1)OCO2)NCc1ccc2c(c1)OCO2`, the inhibition was 7.9% (inactive). On to `CCc1ccc(N/N=C(\C#N)C(=O)N2CCN(C)CC2)cc1`, for which the inhibition was 6% (inactive). With `CN=Cc1cc(-c2ccccc2)sc1S`, the inhibition is 95.8% (active).

`CCOC(=O)c1cc(S(=O)(=O)NC2CCCc3ccccc32)cn1C` (centres undefined): the inhibition is -4.15% (inactive). In the case of `COc1cc(/C=C/C(=O)N2CCc3ccccc3C2)cc(OC)c1OC` it was -28.7% (inactive). Regarding `COc1cc(Br)c(CC(=O)N2CCOCC2)cc1OC`, the inhibition was -8.25% (inactive). In the case of `Cc1occc1-c1nnc2sc(Cc3cccc4ccccc34)nn12`, the inhibition is 79.1% (inactive).

As for `O=c1cc(CN2CCN(Cc3ccccc3)CC2)nc2sccn12`, the inhibition was 12% (inactive). Regarding `NCCc1ccc(Cl)cc1`, the inhibition was -11.3% (inactive). Regarding `N#Cc1ccc(NC(=O)CSc2ncn[nH]2)cc1`, the inhibition was 15.7% (inactive). For the compound `Cc1nc2cccc[n+]2c(-c2ccccc2)c1C`, the inhibition is -10.6% (inactive). Then `Cc1ccc(-n2c(SC(C)C(=O)NC(N)=O)nc3ccccc32)cc1` (centres undefined), with -6.15% (inactive); and `CCN(CC)c1ccc(-n2nc3cc(C)c(NC(C)=O)cc3n2)cc1`, with 88.6% (inactive); and `CC(C)Cn1nccc1N`, with -12% (inactive). Take `O=C(CSc1ccccc1)Nc1ccc(NC(=O)c2ccco2)cc1`: the inhibition is 9.65% (inactive). `COc1ccccc1Nc1nc2c(S(=O)(=O)c3c(C)cc(C)cc3C)nnn2c2ccccc12`: the inhibition is 3.35% (inactive). In the case of `COc1ccc(OCCCC(=O)NNc2ccccc2)cc1` it was -1.15% (inactive); in that of `CCN(Cc1nc(-c2ccc(OC)c(OC)c2)no1)C(=O)CCC1CCCCC1`, -0.6% (inactive). With `CCOC(=O)CSc1cc(C)nc(SCC(=O)OCC)n1`, the inhibition was 7.15% (inactive). Consider `COC(=O)c1cccc(Cn2nc(C)c(Cl)c2C)c1`, for which the inhibition was -1.2% (inactive).

`O=C(O)C1CCC(CNCc2cccc(Br)c2)CC1` (centres undefined): the inhibition is -9.65% (inactive). For `O=C(CSc1nnc(-c2cccs2)n1-c1ccccc1)OC1CCS(=O)(=O)C1` (centres undefined), the inhibition was -45% (inactive).

Regarding `CC(C)(C)CNC(=S)NN`, the inhibition was -14.9% (inactive). As to `CCOC(=O)c1cc(-c2ccccc2)no1`, the inhibition was -8.95% (inactive). Then `O=C(Nc1cccc(Br)c1)C1CC(=O)N(C2CCCC2)C1` (centres undefined), with -4.55% (inactive). As to `CC1(C)Oc2ccccc2C2CC(c3ccccc3)=NN21` (centres undefined), the inhibition was 10.8% (inactive). With `Cc1ccc(OCc2n[nH]c(=S)n2C2CCCCC2)c2c1CCC2`, the inhibition is 70.4% (active).
